Test results as given in the OligoGym collection.

biological target: MAN1C1; experiment: pooled miR-30 sensor sort-seq; sequence = guide strand; details: shRNA
Further: reference of the scale not given here.

Row | Sequence | sensor-assay potency score (higher = more potent)
1 | TAGAAAGAAGCTCTGCTGCTTG | 0.252
2 | TTCGATCTTCCTGAGGACCTTG | 0.041
3 | TTCGGAACACCTCTTCTCCTGT | -0.298
4 | TTGAACATAGGGTCAGTGTTGG | -0.0716
5 | TATGACTCGTGACACGTCTTGG | -0.605
6 | TTTGTGTGTGTGCAAACACTGG | -1.13
7 | TTGTGTGTGTGCAAACACTGGG | 0.0469
8 | TTGAGAACAGTCTCAAATCCTG | -0.222
9 | TTAGCCTCCATATCTGTCTTGC | -0.298
10 | TTATTCGGAACACCTCTTCTCC | -0.384
11 | TAACGCTTATAGCTCTGCCAAG | -1.49

biological target: MANEAL; experiment: as above; details: shRNA

Row | Sequence | sensor-assay potency score (higher = more potent)
12 | TTCTCTTTGATGAAGTGCTCCG | -0.00624
13 | ATGCTGGTGTCTATGTAGCCAG | -1.86
14 | TAGAAGGCGTGCAGGTCCGAGT | -1.05
15 | ATGAACATGAGGTTGTTGGCAT | 0.179
16 | TTGATGAAGTGCTCCGCCCAGC | -0.595
17 | TAGTACTTGCCATTGACCCTGT | -0.0343
18 | TACCACGAGTAGTAGAAGGCGT | -0.339
19 | TTTGATGAAGTGCTCCGCCCAG | -0.378
20 | AAGTTCTTCACAGCTTTCCAGT | -0.845
21 | ATAGTACTTGCCATTGACCCTG | -0.405
22 | TAGCTGGCCGAGATCTTGGGGT | -1.02
23 | TTGTGGTTGTTCCAGGGCCGAA | -1.8

biological target: MAP4K4; experiment: as above; details: shRNA

Row | Sequence | sensor-assay potency score (higher = more potent)
24 | TTTGATGCTACACTGGATCATA | -0.597
25 | TTATAGACTTGTCCATAGGTGC | -0.62
26 | TTCTTGTTCTCTCCTTCGCTGT | -0.84
27 | TAGACTTGTCCATAGGTGCCAT | -0.0714
28 | TTGCCTTTTATATTCTTCCTGC | -0.0293
29 | TTGTATTTACGAATCTCCGGGG | -0.365
30 | TTCTCTTTCAACTCTCCTCTTT | -0.401
31 | TAGAACTACATCCTTGGTGATC | -1.1
32 | TTTGTTGAAATCGTCTTCGGTT | 0.0416
33 | TTGACCACTGAGCCTTTCCGGG | -1.11
34 | TAGATCACTTTCAACCTCTGGC | 0.492
35 | TACATCATCATGGACAATCATG | -1.13

biological target: MAPK4; experiment: as above; details: shRNA

Row | Sequence | sensor-assay potency score (higher = more potent)
36 | TTAAAGAAAAAACAAAACCCAA | -1.11
37 | TTGCTGTTGACACCTCTCTTTT | -1.31
38 | TGAACTTGAACAGCTCACCCTG | -0.313
39 | TCTGAATAAAAGAACATCGAAT | -0.719
40 | TAAGTTTCTAATGTGTTGCAGG | -0.429
